# Laboratory results as given in PubChem BioAssay (NCATS).
# Inconclusive results are not listed. A number with no mark means an inactive call. Active and inactive are the calls of the source. Calls come from the whole dose curve; as a rule, active = well fitted inhibition curve with a large enough effect; inconclusive = small, poorly fitted or top-dose-only effect; inactive = flat fitted curve, though single readings scatter.
# Experiments:
# KB-3-1 = test: Cytotoxic Profiling of Annotated Libraries Using Quantitative High-Throughput Screening (AID 1296008); conditions: Five cell lines viability, CellTiter-Glo ATP luminescence, 48-72 h; max response: hits give low values
# How it was run: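 Cytotoxicity was measured as CellTiter-Glo ATP luminescence, read after 10 min at room temperature. Compound treatment of the cells lasted 48 or 72 hr at 37 degrees Celsius in a qHTS format.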
# MCC-13 = test: qHTS assay to identify novel small-molecules to repurpose for Merkel cell carcinoma treatment (AID 1296009); conditions: MCC and control cell lines, CellTiter-Glo viability, 72 h; series mostly up to 46 µM
# How it was run: (§1)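 72 hr, 37 degree celsius; NPC 8-pt / MIPE 11-pt dose response; compound pinned in DMSO; CellTiter-Glo, 10 min RT, luminescence; normalized to no-cell and DMSO controls.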
# MCC-26 = test: as above; conditions: MCC and control cell lines, CellTiter-Glo viability, 72 h; series mostly up to 46 µM
# How it was run: as §1
# MKL-1 = test: as above; conditions: MCC and control cell lines, CellTiter-Glo viability, 72 h; series mostly up to 46 µM
# How it was run: as §1
# MKL-2 = test: as above; conditions: MCC and control cell lines, CellTiter-Glo viability, 72 h; series mostly up to 46 µM
# How it was run: as §1
# % is set by controls: 0 for no effect and ±100 for the full control effect.
# Note: nearly all actives have a fitted effect of over 60% in size.
compound,measurement,setting,value
N[C@H](CC(=O)O)C(=O)O,max response,KB-3-1,11.5%
O=C(O)CCC(=O)c1ccc(-c2ccccc2)cc1,outcome,MCC-13,inactive
same,outcome,MCC-26,inactive
same,outcome,MKL-1,inactive
same,outcome,MKL-2,inactive
CC(C)(Oc1ccc(C2CCCc3ccccc32)cc1)C(=O)O (centres undefined),max response,KB-3-1,-10.9%
C[C@]12CCC(=O)C[C@@H]1CC[C@@H]1[C@@H]2CC[C@]2(C)C=CC[C@@H]12,max response,KB-3-1,-14.2%
C=C1CC[C@H](O)CC1=C/C=C1\CCC[C@]2(C)[C@@H]([C@H](C)CC[C@@H](O)C(C)(C)O)CC[C@@H]12,max response,KB-3-1,6.41%
O=C(Nc1ccc(O)cc1)c1ccccc1O,max response,KB-3-1,4.06%
CC1=CC(=O)NS(=O)(=O)O1,max response,KB-3-1,-8.51%
CC(/C=C/C=C(\C)C(=O)O[C@@H]1O[C@H](CO[C@@H]2O[C@H](CO)[C@@H](O)[C@H](O)[C@H]2O)[C@@H](O)[C@H](O)[C@H]1O)=C\C=C\C=C(C)\C=C\C=C(/C)C(=O)O[C@@H]1O[C@H](CO[C@@H]2O[C@H](CO)[C@@H](O)[C@H](O)[C@H]2O)[C@@H](O)[C@H](O)[C@H]1O,max response,KB-3-1,1.72%
Cc1cc(C(=O)NCCc2ccc(S(=O)(=O)NC(=O)NN3CCCCCC3)cc2)no1,max response,KB-3-1,8.89%
CC(C)[C@@H]1CC[C@@H](C)C[C@H]1O,max response,KB-3-1,-7.15%
CC(=O)OCC(=O)[C@@]1(O)CC[C@H]2[C@@H]3CCC4=CC(=O)CC[C@]4(C)C3=CC[C@@]21C,max response,KB-3-1,-7.13%
CO/N=C(\C(=O)N[C@@H]1C(=O)N2C(C(=O)O)=C(C[N+]3(C)CCCC3)CS[C@H]12)c1csc(N)n1,max response,KB-3-1,2.85%
CC(=O)c1ccc2c(c1)N(CCCN1CCN(CCO)CC1)c1ccccc1S2,max response,KB-3-1,1.1%
CC(C)N1CCN(c2ccc(OC[C@H]3CO[C@](Cn4cncn4)(c4ccc(Cl)cc4Cl)O3)cc2)CC1,max response,KB-3-1,0.302%
CCCCC(=O)O[C@H]1CC[C@H]2[C@@H]3CCc4cc(O)ccc4[C@H]3CC[C@]12C,max response,KB-3-1,0.0537%
COc1ccc([C@@H]2CC(=O)c3c(O)cc(O[C@@H]4O[C@H](CO[C@@H]5O[C@@H](C)[C@H](O)[C@@H](O)[C@H]5O)[C@@H](O)[C@H](O)[C@H]4O)cc3O2)cc1O,max response,KB-3-1,-3.21%
CCOC(=O)Oc1c(OC)cc(C(=O)O[C@@H]2C[C@@H]3CN4CCc5c([nH]c6cc(OC)ccc56)[C@H]4C[C@@H]3[C@H](C(=O)OC)[C@H]2OC)cc1OC,max response,KB-3-1,3.08%
Nc1nc2c(c(=O)[nH]1)N(C=O)C(CNc1ccc(C(=O)N[C@@H](CCC(=O)O)C(=O)O)cc1)CN2 (some centres undefined),max response,KB-3-1,0.559%
CC(C)(C)CC(C)(C)c1ccc(OCCO)cc1,max response,KB-3-1,-16.2%
COc1ccc(/C=C/C(=O)OCCC(C)C)cc1,max response,KB-3-1,-0.838%
O=P(O)(O)OC[C@H](O)CO,max response,KB-3-1,-16.7%
